Data taken from publication PMC9574860, “Chemical Toolkit for PARK7: Potent, Selective, and High-Throughput” (Journal of Medicinal Chemistry, 2022).
About 400 (5.1%) of roughly 7,900 compounds showed an effect of 50% or more. Many of the other results were omitted from the sample, so strong results are more common in it than they were.

The compounds below were run against Parkinson's disease protein 7 (PARK7/DJ1) (human, UniProt Q99497) (assay: primary screen, percent inhibition; read as competition with a fluorescent probe by fluorescence polarization; higher = more effect of the substance). Conditions: 100 µM.
How it was run: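 Covalent fragments at 100 μM final were incubated 2 h with 0.2 μM PARK7, then 20 nM probe JYQ-107 added for a further 2 h. Fluorescence polarization read at 480/520 nm; relative FP loss versus reference controls gave remaining enzyme activity.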

Sequence of Parkinson's disease protein 7 (PARK7/DJ1) (Q99497 whole entry, looked up, the tested form may be a part): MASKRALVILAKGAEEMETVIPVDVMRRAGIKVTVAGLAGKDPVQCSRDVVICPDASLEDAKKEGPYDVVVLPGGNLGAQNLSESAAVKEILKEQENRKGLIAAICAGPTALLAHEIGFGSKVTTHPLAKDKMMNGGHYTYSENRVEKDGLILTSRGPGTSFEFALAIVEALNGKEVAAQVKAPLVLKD

Row | Structure (SMILES) | Inhibition % [%]
1 | Cc1cc(C)n(CCCNc2ccnc(C#N)c2)n1 | 3.45
2 | COc1cccc(CNC(=O)n2ccnc2)c1 | 95.1
3 | O=C(C1CCOCC1)N1CCC(S(=O)(=O)F)CC1 | 30.7
4 | Cc1ccc(CNC(=O)CCl)s1 | 3.17
5 | Cc1nc(S)c(C#N)cc1C(=O)Nc1ccccc1 | 10.1
6 | O=C(CCl)Nc1ncc([N+](=O)[O-])s1 | 96.3
7 | C=CC(=O)Nc1ccc2c(c1)COC2 | 11.5
8 | Cc1cccc(C)c1NC(=O)Cn1cnc(C#N)n1 | 6.38
9 | N#CC(=Cc1ccc(Cl)cc1)C(=O)Nc1ccncc1 | 2.9
10 | C=CC(=O)N1CCCCC1c1noc(C2CC2)n1 (stereo not shown) | 29.3
11 | Cl.Cl.NC1CCN(C2CCOC2=O)CC1 (stereo not shown) | 5.74
12 | N#Cc1cnn(Cc2ccc(S(=O)(=O)F)cc2)c1 | 7.21
13 | C=CC(=O)Nc1ccc2ccc(=O)n(C)c2c1 | 7.33
14 | C#CC(=O)Cc1ccccc1 | 7.8
15 | O=C(CCl)Nc1ccc2c(c1)oc1ccccc12 | 62.9
16 | N#Cc1cccc(OCC(F)(F)F)n1 | -0.809
17 | Cc1cc(C(=O)CCl)c(C)n1C(C)C | 96.9
18 | CN(C)S(=O)(=O)c1cccc(NC(=O)CCl)c1 | 15.5
19 | O=C1OCCC1N1CCOC(c2ccc(Cl)cc2)C1 (stereo not shown) | 7.62
20 | COC(=O)c1cc([N+](=O)[O-])cc(B2OC(C)(C)C(C)(C)O2)c1C | 12.9
21 | CCN(Cc1ccc(C#N)cc1F)C(=O)CCl | 16.8
22 | C=CC(=O)NC1CC(=O)N(CC)C1 (stereo not shown) | 8.72
23 | OB(O)C1=CCN(Cc2ccnn2-c2ccncc2)CC1 | 61.3
24 | O=C(O)CNS(=O)(=O)C=Cc1ccccc1 | 84.3
25 | COCC1CN(C(=O)c2c[nH]c(C#N)c2)CC(C)(C)O1 (stereo not shown) | 10.6

Row | Structure (SMILES) | Inhibition % [%]
26 | Cc1ccc(C)c(Sc2ccc(NC(=O)CCl)cc2)c1 | 37
27 | Nc1nccnc1S | 26.8
28 | Cl.O=C(CCl)Nc1ncc[nH]1 | 1.78
29 | O=C(CCl)NC(=O)NC12CC3CC(CC(C3)C1)C2 | 0.699
30 | Cn1ccc(Nc2ccc(S(=O)(=O)F)cn2)n1 | 4.77
31 | C=CC(=O)Nc1cccc2c1CCN(S(C)(=O)=O)C2 | 3.82
32 | C=CC(=O)N(C)CC(=O)Nc1cc(C)on1 | 7.52
33 | Cc1csc2ccc(B(O)O)cc12 | 5.69
34 | COc1ccc(Cl)cc1NC(=O)CCl | 14.9
35 | Cc1c(C#N)c(NC(=O)CCl)n(-c2ccc(F)cc2)c1C | 1.78
36 | Cc1cc(C)cc(NC(=O)CN2CCSC2=O)c1 | 5
37 | O=C1OCCC1Sc1nnc(-c2ccncc2)o1 (stereo not shown) | 6.02
38 | O=C(CCl)c1ccc2c(c1)CCN(C(=O)C(F)(F)F)C2 | 2.68
39 | C=CC(=O)N1CCOc2c(F)ccc(F)c21 | 9
40 | C=CCn1c(C)cc(C(=O)CCl)c1C | 58.7
41 | CC(C)NC(=O)C(C#N)=Cc1ccccc1Cl | 6.2
42 | C=CC(=O)NC1CCCN(c2ncccn2)C1 (stereo not shown) | 4.88
43 | C=CC(=O)NC1CSC1(C)C (stereo not shown) | 6.84
44 | CN(C)S(=O)(=O)c1ccc2c(c1)CCCN2C(=O)CCl | 8.14
45 | C=CC(=O)NC(C)(C)c1noc(C(C)(C)C)n1 | 17.1
46 | CCC1(C(=O)Nc2cccc(S(=O)(=O)F)c2)CCC1 | 93.8
47 | COc1ccc(CCNC(=O)n2ccnc2)cc1OC | 10.3
48 | CN(Cc1ccco1)C(=O)CCl | 53
49 | CC1CC(N2CCn3c(nnc3C3CC3)C2)C(=O)O1 (stereo not shown) | 18
50 | COc1cc2c(cc1NC(=O)CCl)oc1ccccc12 | 4.67

Row | Structure (SMILES) | Inhibition % [%]
51 | Cc1ccc(S(=O)(=O)F)cc1C(=O)O | 87.9
52 | Cc1ccc(B2OC(C)(C)C(C)(C)O2)c(C#N)c1 | -0.714
53 | O=C1SCCN1CC(=O)N1CCCc2ccccc21 | 7.03
54 | C=CC(=O)N1CCN(c2ncnc3sc(C)cc23)CC1 | 0.554
55 | CC1(C)OB(c2cc(Cl)cc(Cl)c2)OC1(C)C | 81
56 | O=C(CCl)Nc1ccc([N+](=O)[O-])cc1 | 32.8
57 | Cc1n[nH]c(C)c1CNc1ccc(Cl)c(C#N)n1 | 1.98
58 | O=C(CCl)Nc1ccc(SC(F)F)cc1 | 100
59 | CC(=O)N1CCN(C(=O)C=Cc2c(C)nn(C)c2Cl)CC1 | 8.55
60 | N#Cc1nccnc1N1CCC(C(F)(F)F)CC1 | 2.52
61 | CC(=O)Nc1c(C)cc(C)c(C(=O)CCl)c1C | 14
62 | CC1(C)OB(c2cncc(F)c2)OC1(C)C | 4.04
63 | Cc1cc(C(=O)Cn2cnc(C#N)n2)c(C)n1C(C)C | 11.7
64 | CCN(C(=O)CCl)C(C)c1ccc(F)cc1 (stereo not shown) | 9.9
65 | CC1(C)OB(c2cccc(CN3CCCC3)c2)OC1(C)C.Cl | 6.39
66 | Cc1ccc(C(=O)CCl)s1 | 28.1
67 | O=S(=O)(F)c1ccc(Cn2cnc(Br)n2)cc1 | 12.6
68 | Cc1nn(-c2ccccc2)c(C)c1C=C(C#N)C(=O)O | 6.36
69 | CN(Cc1ccc2c(c1)OCCO2)C(=O)CCl | 91.9
70 | O=C(CCl)Nc1nncs1 | 4.4
71 | CN1CCC(CNc2ccc(C#N)nc2)CC1 | 1.29
72 | O=C(CCl)C1CCOCC1 | 99
73 | O=C(O)CC1CC(=O)N1 (stereo not shown) | 65.7
74 | O=S(=O)(F)c1ccc(S(=O)(=O)Nc2ccccn2)cc1 | 5.71
75 | C=CC(=O)Nc1cccc(OC(F)F)c1 | 4.3

Row | Structure (SMILES) | Inhibition % [%]
76 | C=CC(=O)N1CCOC(c2ccc(C(F)(F)F)cc2)C1 (stereo not shown) | 1.86
77 | O=C1CCC(CC(=O)Nc2cccc(S(=O)(=O)F)c2)CC1 | 98.3
78 | Cn1cc(C=C(C#N)C(=O)NCCc2ccccc2)cn1 | 9.69
79 | COC(=O)C1CC(S(=O)(=O)F)CN1C(=O)C1CC1C (stereo not shown) | 13.7
80 | O=C(CCl)Nc1ccc(F)cc1 | 25.3
81 | C=CC(=O)NCCc1cscn1 | 5.76
82 | O=C(Nc1ccc(CNC(=O)n2ccnc2)cc1)C1CC1 | 92.1
83 | CCn1nc(C)c(C(=O)Nc2cccc(S(=O)(=O)F)c2)c1Cl | 8.14
84 | OC1(C2CO2)CCOCC1 (stereo not shown) | 7.63
85 | Cc1cc(SC#N)cc(C)c1NC(=O)CCl | 4.28
86 | Fc1ccc(C2CO2)nc1 (stereo not shown) | 4.53
87 | CC1(C)OB(c2cccc(OCCCN3CCCC3)c2)OC1(C)C | 1.19
88 | O=C(CCCl)Nc1ccc(S(=O)(=O)N2CCCC2)cc1 | 3.33
89 | O=S(=O)(F)c1cc(Br)ccc1Cl | 88.4
90 | CN(C(=O)c1cc(C(N)=O)cs1)C1CC(C)(C)OC1=O (stereo not shown) | 7.6
91 | Cc1cc(C(=O)CCl)ccc1F | 24.6
92 | N#Cc1cc(N2CC(O)CC2c2cccc(F)c2)ccn1 (stereo not shown) | 12.9
93 | COc1ccc(S(=O)(=O)F)cc1O | 54
94 | CCc1noc(CC)c1CNCc1ccccc1B(O)O | 2.29
95 | O=C(NCC1CCCC1)n1ccnc1 | 40.7
96 | Cc1ccc(OC2CCCC2)c(B(O)O)c1 | 2.59
97 | O=C(CCl)Nc1cccc(Oc2ccccc2)c1 | 55.6
98 | O=C(CCl)NCc1ccc(Cl)s1 | 15.9
99 | Cn1cc(C(=O)CCl)cn1 | 77.2
100 | O=C1OCCC1N1C(=O)c2ccccc2S1(=O)=O (stereo not shown) | 6.02

Row | Structure (SMILES) | Inhibition % [%]
101 | N#Cc1ccc(N2CCCC(N3CCCCCC3)C2)cn1 (stereo not shown) | 5.26
102 | CC1CC1C(=O)N1CC(CS(=O)(=O)F)C1 (stereo not shown) | 16.8
103 | C=CC(=O)NC1CCC2(CC1)CC2(F)F (stereo not shown) | 3.45
104 | Nc1ccc(S(=O)(=O)F)cc1 | 5.99
105 | CC1(C)OB(c2ccc(OCCc3ccccn3)cc2)OC1(C)C | -0.0918
106 | Cc1nn(-c2ccccc2)c(C)c1CNC(=O)CCl | 13.2
107 | Cc1[nH]c2ccccc2c1C(=O)CCl | 6.53
108 | C=CC(=O)N[C@H]1C[C@H](C)S(=O)(=O)c2sccc21 | 7.51
109 | COCc1ccc(SC(=O)N(C)C)cc1 | 7.64
110 | CC(C)c1ccc(C(C)NC(=O)CCl)cc1 (stereo not shown) | 6.77
111 | O=C(CCl)Nc1ccccc1N1CCCC1=O | -0.367
112 | Cc1ccn(S(=O)(=O)c2ccc(F)c(C)c2)n1 | 6.8
113 | CNC(=O)C(NC(=O)CCl)c1ccccc1 (stereo not shown) | 8.83
114 | C=CC(=O)N1CCCCC1c1nc2ccccc2o1 (stereo not shown) | 7.43
115 | O=C(O)c1cccc(S(=O)(=O)F)c1 | 95.1
116 | Cc1conc1NS(=O)(=O)c1cccc(S(=O)(=O)F)c1 | 99
117 | O=C(CCl)NC(=O)c1ccc(Cl)cc1 | 19.6
118 | C=CC(=O)N1CCCC(C(=O)Nc2nc(C)cs2)C1 (stereo not shown) | 5.32
119 | C=CC(=O)NC1CCCN(c2cccnc2)C1=O (stereo not shown) | 15.4
120 | CCN(C(=O)CCl)c1nc2ccccc2s1 | 24.6
121 | CC(CC(O)c1ccc(F)cc1)Nc1ccc(C#N)nc1 (stereo not shown) | 9.7
122 | NS(=O)(=O)c1ccc2c(c1)CCN2C(=O)CCl | 83.1
123 | C=CC(=O)NC1(c2ccc(C(F)(F)F)cc2)CC1 | 6.09
124 | C=CC(=O)Nc1cnn(C2CCOCC2)c1C | 8.19
